# From PubChem BioAssay
# The list is not random: actives were taken first. Their share in the collection is about 11%.
# PNC inhibitor – inhibitors of perinucleolar compartment assembly | PC3M PTB-GFP, PNC prevalence imaging, 16 h; active compounds read low | activity change (PNC), negative = inhibition, % at 10 µM | 3.1% of 140,000 active | AID 2417;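 active means readout at or below -70, meaning at least 70% loss of cells showing the perinucleolar compartment, a nuclear body marking cancer cells; inconclusive means readout between -30 and a set limit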;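 further: plate controls were DMSO wells for no effect and camptothecin positive control wells for full effect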
#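 Read-out is percentage of cells bearing a perinucleolar compartment, from automated 20x imaging of fixed, Hoechst-stained PC3M PTB-GFP cells. Cells were seeded 4 h, then exposed 16 h to compound (23 nl of library stock) in duplicate plates.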
# ALDH1A1 inh – inhibitors of human aldehyde dehydrogenase 1A1. P00352. Purified ALDH1A1, NADH fluorescence, propionaldehyde substrate. Potency, µM (titrated, usually from 75.3 µM), inactives show top-dose activity, negative = inhibition, usual class: inhibitors. 7.3% of 220,000 active. AID 1030;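 further: potency means the concentration at half of the fitted maximal effect; plate controls were no enzyme wells and a reference inhibitor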
# Target sequence (P00352 whole entry, looked up): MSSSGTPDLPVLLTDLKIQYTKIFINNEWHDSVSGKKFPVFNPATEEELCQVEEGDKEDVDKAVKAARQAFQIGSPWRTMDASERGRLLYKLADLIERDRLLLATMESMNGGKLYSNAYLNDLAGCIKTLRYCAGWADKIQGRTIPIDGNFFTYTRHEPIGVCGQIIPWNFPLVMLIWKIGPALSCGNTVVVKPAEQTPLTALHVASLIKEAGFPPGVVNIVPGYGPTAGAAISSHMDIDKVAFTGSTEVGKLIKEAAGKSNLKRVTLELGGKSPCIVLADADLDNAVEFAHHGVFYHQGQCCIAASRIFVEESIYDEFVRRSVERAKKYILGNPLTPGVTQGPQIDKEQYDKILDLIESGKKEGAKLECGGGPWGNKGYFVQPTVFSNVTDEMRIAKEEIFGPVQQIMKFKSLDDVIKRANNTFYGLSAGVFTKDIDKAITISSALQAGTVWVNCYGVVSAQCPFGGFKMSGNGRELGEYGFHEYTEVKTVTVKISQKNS
# KDM4E inh – blocks human JMJD2E demethylase activity; JMJD2E catalytic domain, FDH-coupled NADH fluorescence (FDH is formaldehyde dehydrogenase); Potency, µM (titrated, usually from 57.1 µM), inactives show top-dose activity change, negative = inhibition, actives largely listed as inhibitors; 1.6% of 230,000 active; AID 2147;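 further: potency means the concentration at half of the fitted maximal effect; 0% = wells with enzyme and -100% = buffer wells without enzyme; nearly all actives have a fitted effect of over 50% in size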
# HPGD inh – inhibitors of human 15-hydroxyprostaglandin dehydrogenase (HPGD); purified HPGD, NADH fluorescence kinetic, PGE2 substrate; Potency, µM, for the others: at the top dose activity change, negative = inhibition, hits mostly inhibitors; 4.3% of 150,000 active; further: potency means the concentration at half of the fitted maximal effect
#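 20 nM HPGD preincubated 15 min at room temperature with compound in 50 mM Tris-HCl pH 8, 0.01% Tween 20. Started with 1 mM NAD+ and 30 uM prostaglandin E2; NADH fluorescence (360/450 nm) read 5 times over 30-s intervals, last minus first.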
# Starred values were filed as active, the others as inactive; u = inconclusive; x = no result given; [ ] = dose if it differs, or a comment. Unless noted, the call rests on the fitted dose curve; in most records, active means well fitted inhibition curve with a large enough effect (not every such curve was filed as active); inconclusive means small, poorly fitted or top-dose-only effect, or another doubt; inactive means no such curve, though single readings can be large or run the other way. Unless noted, on the % scale 0 is the no-effect control and ±100 the full control effect.
SMILES,PNC inhibitor,ALDH1A1 inh,KDM4E inh,HPGD inh
O=C1C2CC=CCC2C(=O)N1Cc1ccccc1 (centres undefined),u,u,-3%,-5%
NNC(=O)CS(=O)(=O)c1ccc(Cl)cc1,x,u,57%,x
COc1ccc2nc(NC(=O)CSc3nnnn3C3CCCCC3)sc2c1,5,u,-4%,-17%
CC1CC(=O)NN=C1c1ccc(NCCO)c([N+](=O)[O-])c1 (centres undefined),-7,-2%,2%,-16%
O=C(N/N=C\c1ccc([N+](=O)[O-])s1)c1cncc(Br)c1,-102*,6%,-16%,-4%
C/C=C/c1ccc(OCCCCOc2ccccc2C(C)=O)c(OC)c1,29,u,-26%,14µM*
CC(C)[C@@H](CC(=O)N[C@@H]1CCNC[C@H]1C(=O)N[C@H](CC(=O)N[C@@H](CCC(=O)O)CC(=O)O)Cc1ccccc1)NC(=O)C[C@H](Cc1c[nH]c2ccccc12)NC(=O)[C@@H]1CCCC[C@H]1N,x,-2%,-4%,-4%
O=C(Nc1cc(C(=O)N2CCCC2)ccc1N1CCCC1)c1ccccc1,-111*,u,6%,25µM*
CC1(C)CC(=O)C(=Cc2cn(-c3ccccc3)nc2-c2ccc(Cl)cc2)C(=O)C1,20,u,2%,1.1µM*
Cc1nc2ccccc2n1S(=O)(=O)c1ccc(Br)cc1,-109*,4%,4%,-22%
Cn1c(=O)cc(Cl)[nH]c1=O,x,6%,-30%,x
CCn1c(/C=C/N(C(C)=O)c2ccccc2)[n+](CCCS(=O)(=O)[O-])c2cc(Cl)c(Cl)cc21,x,5%,0%,x
COc1ccc(NCC(=O)N/N=C/C=C\c2ccccc2)cc1,u,9.5µM*,-4%,-22%
COc1cc(CN2CCCC(C(=O)c3ccc4c5c(cccc35)CC4)C2)cc(OC)c1O (centres undefined),x,u,-24%,x
Cc1cc2nc(CSc3ccccc3)cc(=O)n2[nH]1,x,-4%,-1%,x
COc1ccc(C2/C=C\CN(Cc3ccc(N(C)C)cc3)CC(=O)N2Cc2ccc(F)cc2)cc1 (centres undefined),x,x,4%,x
N=C(N)S[C@H]1c2ccccc2-c2cc([N+](=O)[O-])ccc21,x,-17%[13.5 µM],x,-13%
CC(C)c1nnc(NC(=O)CSc2nc3ccccc3s2)s1,21,u,-4%,-22%
CC(=O)c1cccc(NC(=O)N2C3CCC2CC(NC(=O)C2CC2)C3)c1 (centres undefined),x,4%,5%,x
CCOC(=O)c1c(C)cccc1OCC(N)=O,-100*,-5%,4%,-9%
CN1C(=S)N(c2cccnc2)C(=O)/C1=C\c1ccc(C(C)(C)C)cc1,x,7.1µM*,-4%,x
COc1ccccc1N1CCN(/N=C/c2c(C)nn(-c3ccccc3)c2C)CC1,-84*,-8%,u,-4%
CCN(C(=O)CSc1nc2nc(C)cc(C)n2n1)c1cccc(C)c1,13,u,-1%,25µM*
N/C(=N\OC(=O)Cc1ccc(-c2ccccc2)cc1)c1ccncc1,x,-11%,-26%,x
Cc1ccc(S(=O)(=O)NCCSCc2ccco2)cc1,x,20µM*,-7%,x
SMILES,PNC inhibitor,ALDH1A1 inh,KDM4E inh,HPGD inh
COC(=O)C(C)N(C(=O)c1cccc(Cl)c1)c1c(C)cccc1C (centres undefined),-92*,u,2%,-8%
O=c1c2c3c(sc2n(CCN2CCCC2)c(=O)n1Cc1ccco1)CCCCC3,-6,5µM*,-4%,-10%
CCN1C(=O)NC2=C(C(=O)c3ccccc32)C1c1ccccc1F (centres undefined),u,0.32µM*,3%,-10%
COC(=O)NC(CC(C)=O)c1cccc(C(F)(F)F)c1 (centres undefined),x,1%[13.5 µM],x,x
CCCOc1ccc(N2CC(C(=O)NC3=NCCS3)CC2=O)cc1 (centres undefined),x,7%,7%,x
COc1cc(CNCc2ccco2)ccc1OCc1ccccc1,u,-9%,-12%,-5%
CCc1nn2cc(C(=O)c3cc(Cl)ccc3O)cnc2c1-c1ccc(F)cc1,-21,-8%,-1%,16µM*
Cc1ccsc1/C=N/n1c(-c2ccccc2)n[nH]c1=S,25,u,-3%,13µM*
CCOC(=O)c1ccc(NC(=O)N(CC)CC)cc1,-92*,12%,-1%,0%
CCC[C@@H]1C[C@@]1(CCC)C(NC(=O)c1cccs1)c1ccc(Cl)cc1 (some centres undefined),x,9%,7%,-9%
CCOc1cccc(N(C(=O)Cc2cccs2)C(C(=O)NC2CCCCC2)c2cccn2C)c1 (centres undefined),-9,8%,-8%,-16%
CC(C)CN(C(=O)CSc1nnnn1-c1ccccc1)c1c(N)n(CC(C)C)c(=O)[nH]c1=O,x,u,-5%,x
COc1ccc(S(=O)(=O)N(C)c2ccc(C(=O)N3CCCC3)cc2)cc1,x,-14%,-26%,x
Cc1ccccc1CNS(=O)(=O)c1ccc2c(c1)OCCO2,-119*,-11%,-5%,25µM*
c1ccc(-c2nc(N3CCOCC3)c3ccccc3n2)nc1,-11,-4%,3%,-11%
O=C(Nc1ccc(S(=O)(=O)Nc2ncccn2)cc1)c1cnc(Cl)c(Cl)c1,x,0%,2%,x
Cc1cc(NS(=O)(=O)c2ccccc2)c(C)c(Cl)c1O,u,-8%,7%,-17%
CCN(CC)c1ccc(NC(=O)CN2CCN(c3nc(C)cc(C)n3)CC2)cc1,-5,7.9µM*,-2%,u
O=C(CO/N=C\c1ccccc1)Nc1ccccc1C(=O)N1CCOCC1,2,-10%,1%,-5%
COc1ccc(NC(=O)CSC2CC(=O)N(c3ccc4c(c3)OCCO4)C2=O)cc1 (centres undefined),42,14µM*,-4%,2%
CCOC(=O)C1CCCN(C(=O)c2cnn3c(C(F)(F)F)cc(-c4ccccc4)nc23)C1 (centres undefined),5,u,-3%,25µM*
Cn1c2c(c(=O)c3ccccc31)CCC(C)(C)O2,u,5%,-17%,28µM*
CC1CC(C)CN(CCOCCSc2ccccc2)C1 (centres undefined),u,14µM*,-2%,1%
COCCOC(=O)c1c(NC(=O)CN2CCc3ccccc32)sc(C(N)=O)c1C,x,14µM*,-5%,x
Cc1c(C(=O)N2CCCCC2)sc(NC(=O)C(C)C)c1C#N,22,3%,6%,13µM*
COCC(=O)NC1CCN(CC(=O)Nc2ccc(OC)cc2[N+](=O)[O-])CC1,-26,13µM*,0%,-11%
CCOc1nnc(C)c2c(C)n(-c3cccc(OC)c3)nc12,-106*,4%,-5%,-7%
